Tau ThT inhib = blocks human tau fibril formation measured by thioflavin T | P10636 | recombinant tau K18 P301L, heparin-induced fibrillization, ThT fluorescence | Potency, µM (highest dose often 57.4 µM), actives largely listed as inhibitors | 270,000 tested, 2.1% active; also: nearly all actives have a fitted effect of over 55% in size
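Using a mix of unlabeled (15 uM) and Alexa 594-labeled (0.24 uM) tau K18 P301L, heparin-triggered fibrillization over 6 hr at 37 C was scored by ThT fluorescence.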
TexasRed fluor = alters Texas Red total fluorescence, flagging assay interference; Potency, µM (highest dose often 106 µM); TRb/SRC2 Texas Red total fluorescence interference; 280,000 tested, 0.29% active; active = well fitted curve in either direction with a large enough effect; inconclusive = small, poorly fitted or top-dose-only effect
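Human TRβ ligand-binding domain (0.6 uM) and Texas Red SRC2 peptide (20 nM) in Tris buffer with 1 uM T3 and 5% DMSO were incubated with pinned compound for 5 hr at ambient temperature. Total fluorescence was computed as S + 2P (555/632 nm).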
Tau fluor counter = counter-screen for tau fibril formation inhibitors; tau K18 P301L (four-repeat tau fragment) Alexa594 fluorescence, heparin fibrillization; Potency, µM (series often up to 57.7 µM); 280,000 tested, 0.93% active; AID 1463; also: nearly all actives have a fitted effect of over 55% in size
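Human K18 P301L tau (15 uM unlabeled plus 0.24 uM Alexa 594-labeled, final) in 100 mM sodium acetate pH 7 was mixed with compound and 20 uM heparin and incubated 6 hr at 37 C.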
Tau fibril FP = tau fibrillization inhibition (FP) | Potency, µM (titrated, usually from 57.7 µM), usual class: inhibitors | K18 P301L tau heparin fibrillization, Alexa594 FP, 6 h | 280,000 tested, 0.39% active | P10636; also: nearly all actives have a fitted effect of over 55% in size
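K18 P301L tau (15 uM unlabeled/0.24 uM Alexa 594-labeled, final) + compound + heparin 20 uM final; 100 mM NaOAc pH 7; 6 hr 37 C; ThT 30 uM final added, 1 hr RT; FP ex 555/em 632 nm.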
TRb-SRC2 inh = TRbeta-SRC2 interaction inhibition; P10828; TRbeta-SRC2 peptide binding, fluorescence polarization; receptor liganded with 1 µM T3; Potency, µM (highest dose often 106 µM), actives largely listed as inhibitors; 280,000 tested, 0.065% active; AID 1469; also: nearly all actives have a fitted effect of over 50% in size
Target sequence (P10828 whole entry, looked up): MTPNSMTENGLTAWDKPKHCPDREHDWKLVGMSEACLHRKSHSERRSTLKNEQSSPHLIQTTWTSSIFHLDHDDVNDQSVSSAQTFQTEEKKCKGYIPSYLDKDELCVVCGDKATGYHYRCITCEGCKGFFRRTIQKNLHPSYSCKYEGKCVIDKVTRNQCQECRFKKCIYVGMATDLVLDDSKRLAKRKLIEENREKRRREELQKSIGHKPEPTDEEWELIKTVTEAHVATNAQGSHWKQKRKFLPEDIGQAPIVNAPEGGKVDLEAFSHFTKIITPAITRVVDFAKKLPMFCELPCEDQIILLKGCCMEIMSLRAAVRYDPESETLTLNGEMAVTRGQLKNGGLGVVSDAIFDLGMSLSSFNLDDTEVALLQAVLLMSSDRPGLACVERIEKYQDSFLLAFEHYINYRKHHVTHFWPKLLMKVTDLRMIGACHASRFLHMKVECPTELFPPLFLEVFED
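Fluorescence polarization of 20 nM Texas Red SRC2 peptide (20-aa NR interaction domain) bound to 0.6 uM human TRb ligand-binding domain, with 1 uM T3, after 5 hr at ambient temperature; inhibition seen as decreased polarization.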
Of the large screens only hits and unclear results are named; the others gave an inactive call; [ ] = remark or other dose. Hits are enriched below; roughly 3% of the tested compounds scored in any of these assays. Unless noted, calls follow the shape of the dose curve; as a rule, active = well fitted curve in the direction sought with a large enough effect; inconclusive = small, poorly fitted or top-dose-only effect, or another doubt; inactive = no such curve, though single readings can be large; an effect the other way counts as inactive or inconclusive.

O=S(=O)(Nc1ccc(N=Nc2ccccc2)cc1)c1ccccc1	Tau ThT inhib 16µM, Tau fluor counter inconclusive, Tau fibril FP inconclusive
O=C(N/N=C/c1c[nH]c2ccccc12)C1CC1c1ccccc1 (stereo unspecified)	Tau ThT inhib inconclusive, Tau fluor counter 14.1µM[quencher]
CCOC(=O)c1nc(N)c(=O)n(-c2ccccc2)n1	none
COc1ccc(NC(=S)NCc2cccnc2)cc1	none
CN1/C(=C\C=C(/C#N)C(=O)Nc2ccc(Cl)cc2)C(C)(C)c2ccccc21	Tau ThT inhib inconclusive
O=C(NNC(=S)Nc1ccc(Cl)cc1Cl)c1ccc(N2CCOCC2)c([N+](=O)[O-])c1	Tau ThT inhib 5µM, Tau fluor counter inconclusive, Tau fibril FP inconclusive
N.N.O=C(O)C1(C(=O)O)CCC1.[Pt]	Tau ThT inhib 3.16µM, Tau fibril FP 2.82µM
CSc1ncc(C(=O)Nc2ccc(C)c(Cl)c2)c(-c2ccccc2)n1	TexasRed fluor inconclusive
COc1ccc2c(/C=N/NS(=O)(=O)c3ccc(C)cc3)c[nH]c2c1	Tau ThT inhib inconclusive, Tau fluor counter 13µM[quencher]
Cc1cc(C2=CC(C)(c3cc(C)oc3C)Nc3nc(C(F)(F)F)nn32)c(C)o1 (stereo unspecified)	Tau ThT inhib 28.2µM, Tau fibril FP inconclusive
COc1cc2c(cc1OC)C(c1ccccc1)=NCC2	none
CCCCCCCCCc1ccccc1	none (no result: Tau ThT inhib, Tau fluor counter, Tau fibril FP)
CC(C)OC(=O)[C@@H]1CC[C@H](C)[C@@H](CCCC=O)O1	none
COc1ccc(N2CCN(c3oc(/C=C/c4ccccc4OC)nc3C#N)CC2)cc1	Tau fluor counter inconclusive, Tau fibril FP inconclusive
COc1ccc(Nc2nc(-c3sc(N)nc3C)cs2)cc1	Tau ThT inhib 8.9µM, Tau fluor counter inconclusive, Tau fibril FP inconclusive
CCCCOC(=O)/C(C#N)=C\c1ccc(-c2ccc(Cl)cc2)o1	none
CCc1ccc2c(c1)/C(=N/N(C)C(=S)NC)C(=O)N2	Tau ThT inhib 32µM
COc1ccc(/C=C2\SC(=S)N(NC(=O)c3ccncc3)C2=O)cc1OC	Tau ThT inhib inconclusive
CCOc1ccc(-c2n[nH]c(C)c2Oc2ccc(OC)cc2)c(O)c1	Tau fluor counter 14µM[quencher], Tau fibril FP inconclusive
N=C1S/C(=C\c2ccc(-c3cccc(Cl)c3)o2)C(=O)N1c1nccs1	Tau ThT inhib 3.55µM
CC(C)=CCc1c(O)ccc2c1OC(c1ccc(O)c(O)c1)CC2=O (stereo unspecified)	Tau ThT inhib inconclusive, Tau fluor counter inconclusive, Tau fibril FP inconclusive
Cn1c(=O)n(C)c2cc(N3CCCCC3)c(NC(=O)c3ccc(C(C)(C)C)cc3)cc21	none
CCOc1ccc(-c2cc3nc(C4CCN(C(=O)OC(C)(C)C)CC4)c(C(=O)Nc4ccc(C)cc4C)cn3n2)cc1	Tau ThT inhib inconclusive
COc1ccc2[nH]c(=O)c(CNc3ccccc3C)cc2c1	Tau ThT inhib inconclusive
Cc1cc(/C=C2\NC(=S)N(C)C2=O)ccc1N1CCCC1	Tau ThT inhib inconclusive, Tau fibril FP inconclusive
Cc1ccc(NS(=O)(=O)c2ccc(OCC(=O)Nc3cccc([N+](=O)[O-])c3)c(C)c2)cc1	Tau fluor counter 14.1µM[quencher]
CCCCCCCCCCCCCCCC[n+]1cccc2ccccc21	TRb-SRC2 inh 45µM
CN(Cc1ccccc1)c1ccc(-c2nc(-c3ccccn3)no2)cc1[N+](=O)[O-]	none
COc1ccc2[nH]cc(/C=N/NS(=O)(=O)c3ccc(C)cc3)c2c1	Tau ThT inhib inconclusive, Tau fluor counter 13µM[quencher]
CCCC/C=C\CCCCCCCCCC=O	none (no result: Tau ThT inhib, Tau fluor counter, Tau fibril FP)
COc1cc(/C=N/NC(=O)c2cncc(Br)c2)cc([N+](=O)[O-])c1O	Tau ThT inhib 12.6µM
CCC(Cc1ccccc1)NC(=O)c1csc2c1CCCCC2 (stereo unspecified)	none
COC(=O)C1=C(C)N(c2cc(C)cc(C)c2)/C(=C/c2ccc(O)cc2)C1=O	Tau ThT inhib 32µM

Screening results as filed in PubChem BioAssay.
